For 15 molecules, Potency results are on record in PubChem BioAssay (NCATS).

Records with an inconclusive call do not appear. Where a call stands in place of a potency, no number is given. Active and inactive are the calls of the source. Calls follow the shape of the dose curve; as a rule, active = well fitted cell-killing curve with a large enough effect; inconclusive = small, poorly fitted or top-dose-only effect; inactive = flat fitted curve, though single readings scatter.
Potency is read from the fitted curve at half-maximal effect.

One assay is described as follows: SDT Cancer Cell Toxicity qHTS against the NCATS CANVASS Library (AID 1347365). Also: nearly all actives have a fitted effect of over 60% in size. Particulars: SDT dog glioma viability, ATP luminescence, 72 h; series mostly up to 46.1 µM. In a few lines: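 Cytotoxicity taken from CellTiterGlo ATP luminescence after 72 hr at 37C, 5% CO2. Canine glioma line SDT, 500 cells/well, treated at 11 concentrations; bortezomib dose series as control.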
Take `C/C(=C\[C@H](C)C(=O)/C=C/CC1CC(=O)NC(=O)C1)[C@@H]1OC(=O)CCCC/C=C/[C@H](O)[C@@H](O)[C@@H]1C`: the Potency was 13.2 µM (active).
On the same count and under the same terms, as for `C/C1=C/[C@@H](C)[C@H](O)C/C=C/CC/C=C/C(=O)O[C@@H]1[C@H](C)C(=O)CCCC1CC(=O)NC(=O)C1`, the figure is 5.26 µM (active).
The same measure, in the same setting: in the case of `C=C1C[C@H]2O[C@@H]3[C@@H]4[C@H](CC[C@@](C)(O)[C@@H]42)[C@H](C)COC3(C)[C@@H](OC(=O)CCCCCCC)CC1=O` (stereo partly specified) it was 23.5 µM (active).

A short description of a further assay: KB-3-1 Cancer Cell Toxicity qHTS against the NCATS CANVASS Library (AID 1347366). Also: nearly all actives have a fitted effect of over 75% in size. Particulars: KB-3-1 viability, CellTiter-Glo luminescence, 72 h; series mostly up to 46.1 µM. In a few lines:
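500 KB-3-1 cells/well; compounds pin-transferred, 11-pnt series; 72 hr, 37C/5% CO2; CellTiter-Glo, 10 min RT; luminescence read-out.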
(qHTS replaces the single test concentration by a dilution series.)
In the case of `O[C@H]1C=C2[C@H]3CN(Cc4cc5c(cc43)OCO5)[C@H]2C[C@@H]1O`, the Potency was 13.2 µM (active).
Take `C/C=C/c1cc2c(c(=O)o1)C(=O)[C@@H](O)[C@H](C)O2`: the Potency result is “inactive”.
Consider `COc1cc2c(cc1OC)[C@@H](c1ccc3c(c1)OCO3)C(C)[C@@H](C)C2=O` (stereo partly specified), for which the Potency result is “inactive”.
The same measure, in the same setting: in the case of `COC(=O)[C@@]1(C)CCC[C@]2(C)c3cc(OC)ccc3CC[C@@H]12` it was “inactive”; in that of `COc1cc2ccc(=O)oc2c(O)c1O[C@@H]1O[C@H](CO)[C@@H](O)[C@H](O)[C@H]1O`, “inactive”; in that of `CC1=C(C)C(=O)OC(C(C)C2(O)CCC3C4C5OC5C5(O)CC=CC(=O)C5(C)C4CCC32C)C1` (stereo unspecified), “inactive”.
Same read-out and setting: in the case of `C[C@H](CCC(O)C(C)(O)CO)[C@@]1(O)CC[C@@]2(C)C3=C(CC[C@@]21C)[C@@]1(C)CCC(OC(=O)CCC(=O)O)C(C)(C)[C@@H]1CC3` (stereo partly specified) it was “inactive”; in that of `COc1cc(C2C3=C(Cc4cc5c(cc42)OCO5)C(=O)OC3)cc(OC)c1OC` (stereo unspecified), 0.105 µM (active); in that of `C=C[C@@](C)(O)CC[C@@H]1[C@@]2(C)CCCC(C)(C)[C@@H]2CC[C@@]1(C)O`, “inactive”.
Take `C/C(=C\[C@H](C)C(=O)C[C@H](O)CC1CC(=O)NC(=O)C1)[C@@H]1OC(=O)CCCC/C=C/[C@@H](O)C[C@@H]1C`: the Potency is 9.35 µM (active).
Same read-out and setting: in the case of `CC1=C[C@H]2[C@H]3C(=O)C(c4ccc(O)cc4)=C[C@@]3(c3ccc(O)cc3)[C@@H]1C(=O)[C@]2(C)O` it was 0.332 µM (active).
For the molecule `C[C@H]1CCC2(OC1)O[C@H]1C[C@H]3[C@@H]4CC(=O)[C@]5(O)C[C@H](O)CC[C@@]5(C)[C@H]4CC[C@@]3(C)[C@H]1[C@H]2C` (stereo partly specified), the Potency entry is “inactive”.
On the same count and under the same terms, as for `C/C1=C/[C@@H](C)[C@H](O)C/C=C/CC/C=C/C(=O)O[C@@H]1[C@H](C)C(=O)CCCC1CC(=O)NC(=O)C1`, the entry is “inactive”.
